Source: PubChem BioAssay (NCATS)
Where “and” joins values, the source holds several entries; their conditions need not be identical. Equal entries are not always repeated. Inconclusive results are not listed. A call without a number means that no potency is given here. Unmarked numbers belong to inactive results. Calls of active or inactive are those of the source. Calls come from the whole dose curve; as a rule, active = well fitted curve in the direction sought with a large enough effect; inconclusive = small, poorly fitted or top-dose-only effect, or another doubt; inactive = no such curve, though single readings can be large; an effect the other way counts as inactive or inconclusive.

What was measured:
[1] = Viability qHTS for spleen associated tyrosine kinase inhibitor (SYKi) naive MV4-11 cells (AID 1963823); note: nearly all actives have a fitted effect of over 40% in size; note: potency is the fitted concentration of half-maximal effect
In short: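 Viability of MV4-11 AML cells lacking prior SYK inhibitor exposure is scored by CellTiter-Glo luminescence following 72 hr compound incubation at 37 C, 5% CO2, seeded at 500 cells per well.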

[2] = Quantitative highthroughput screen to assess conditional lethalithy of NOMO1 cells grown in RPMI1640 with untreated serum (RPMI+s) (AID 1963876); note: nearly all actives have a fitted effect of over 35% in size; note: potency is the fitted concentration of half-maximal effect
In short: (§1)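 Each medium arm—HPLM with 10% dialyzed FBS, or RPMI1640 with 5 mM glucose and 10% untreated or dialyzed FBS—was screened against an 11-point, 3-fold compound titration for 48 h at 37 °C, with CellTiter-Glo luminescence as endpoint.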

[3] = Quantitative highthroughput screen to assess conditional lethalithy of NOMO1 cells grown in RPMI1640 with dialyzed fetal bovine serum (RPMI+ds) (AID 1963877); note: nearly all actives have a fitted effect of over 30% in size; note: potency is the fitted concentration of half-maximal effect; for Viability: series mostly up to about 46 µM
In short: as §1

[4] = Quantitative highthroughput screen to assess conditional lethalithy of NOMO1 cells grown in Human Plasma-Like Medium with dialyzed fetal bovine serum (HPLM+ds) (AID 1963878); note: nearly all actives have a fitted effect of over 35% in size; note: potency is the fitted concentration of half-maximal effect
In short: as §1

[5] = Quantitative highthroughput screen to assess conditional lethalithy of SEM cells grown in Human Plasma-Like Medium with dialyzed fetal bovine serum (HPLM+ds) (AID 1963882); note: nearly all actives have a fitted effect of over 35% in size; note: potency is the fitted concentration of half-maximal effect; for Viability: series mostly up to about 46 µM
In short: as §1

[6] = Quantitative highthroughput screen to assess conditional lethalithy of SEM cells grown in RPMI1640 with unreated serum (RPMI+s) (AID 1963883); note: nearly all actives have a fitted effect of over 35% in size; note: potency is the fitted concentration of half-maximal effect
In short: as §1

[7] = Quantitative highthroughput screen to assess conditional lethalithy of SEM cells grown in RPMI1640 with dialyzed fetal bovine serum (RPMI+ds) (AID 1963884); note: nearly all actives have a fitted effect of over 35% in size; note: potency is the fitted concentration of half-maximal effect; for Viability: series mostly up to about 46 µM
In short: as §1

[8] = Quantitative highthroughput screen to assess conditional lethalithy of P12 Ichikawa cells grown in Human Plasma-Like Medium with dialyzed fetal bovine serum (HPLM+ds) (AID 1963879); settings: Potency: viability; note: nearly all actives have a fitted effect of over 35% in size; note: potency is the fitted concentration of half-maximal effect; for Viability: series mostly up to about 46 µM
In short: as §1

[9] = Quantitative highthroughput screen to assess conditional lethalithy of P12 Ichikawa cells grown in RPMI1640 with dialyzed fetal bovine serum (RPMI+ds) (AID 1963880); settings: Potency: P12-Ichikawa viability; note: nearly all actives have a fitted effect of over 35% in size; note: potency is the fitted concentration of half-maximal effect
In short: as §1

[10] = Quantitative highthroughput screen to assess conditional lethalithy of P12 Ichikawa cells grown in RPMI1640 with untreated serum (RPMI+s) (AID 1963881); settings: Potency: viability; note: nearly all actives have a fitted effect of over 35% in size; note: potency is the fitted concentration of half-maximal effect; for Viability: series mostly up to about 46 µM
In short: as §1

[11] = Cellular viability qHTS for adrenocortical cancer (ACC) cell line SW-13 (AID 1963989); settings: SW-13 ACC cells viability, CellTiter-Glo, 48 h; activity (max response): stronger effect = lower value;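 note: cells grown in serum-free medium with ITS supplement; nearly all actives have a fitted effect of over 65% in size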
In short: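 48 h treatment, SW-13 in ITS/DMEM serum-free; doses up to 46 uM; readout CellTiter-Glo luminescence; curve fit four-parameter logistic.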

[12] = Cellular viability qHTS for adrenocortical cancer (ACC) cell line NCI-H295R (AID 1963990); note: nearly all actives have a fitted effect of over 60% in size
In short: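 Compound titrations (up to 46 uM final) are applied to NCI-H295R cultures for 48 h at 37C. Viable cell number is estimated by CellTiter-Glo signal, normalised to DMSO and doxorubicin controls.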

SMILES	Potency [1]	Potency [2]	Potency [3]	Potency [4]	Potency [5]	Potency [6]	Potency [7]	Potency [8]	Potency [9]	Potency [10]	activity (max response) [11]	Potency [12]
CCC[C@H]1C[C@H](C(=O)N[C@@H]([C@@H]2O[C@@H](SC)[C@@H](O)[C@@H](O)[C@@H]2O)[C@H](C)Cl)N(C)C1	inactive	inactive	inactive	inactive	inactive	inactive	inactive	–	–	–	–	–
CC(C)=CC[C@@H](O)C1=CC(=O)c2c(O)ccc(O)c2C1=O	5250 nM (active)	1660 nM (active)	2090 nM (active)	–	inactive	–	–	9350 nM (active)	13200 nM (active)	10500 nM (active)	–	–
C[C@H](NC(=O)Cc1cc(F)cc(F)c1)C(=O)N[C@@H]1C(=O)N(C)c2ccccc2-c2ccccc21	inactive	11800 nM (active)	14800 nM (active)	–	4180 nM (active)	1180 nM (active)	3320 nM (active)	2640 nM (active)	7430 nM (active)	7430 nM (active)	-7.45%	–
COc1nc(C)nc(Cl)c1NC1=NCCN1	inactive	inactive	inactive	inactive	inactive	inactive	–	inactive	inactive	inactive	-1.64%	inactive
CC(=O)[C@H]1CC[C@H]2[C@@H]3CC=C4C[C@@H](O)CC[C@]4(C)[C@H]3CC[C@]12C	5960 nM (active)	inactive	inactive	inactive	inactive	inactive	inactive	–	inactive	inactive	14.9% and 3.3%	inactive
Cc1ccc(NC(=O)C2(c3ccc4c(c3)OC(F)(F)O4)CC2)nc1-c1cccc(C(=O)O)c1	inactive	166 nM (active)	209 nM (active)	187 nM (active)	93.5 nM (active)	74.3 nM (active)	83.3 nM (active)	187 nM (active)	–	148 nM (active)	4.62%	inactive
C[C@](Cc1c[nH]c2ccccc12)(NC(=O)OC1C2CC3CC(C2)CC1C3)C(=O)NC[C@H](NC(=O)CCC(=O)O)c1ccccc1 (stereo partly specified)	inactive	inactive	inactive	inactive	inactive	–	–	inactive	inactive	inactive	0.678%	–
